From PubChem BioAssay AID434973 (Sanford-Burnham Center for Chemical Genomics, 2010)
Screen size: about 330,000 compounds; about 4,900 (1.5%) were called active.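 How the source made its calls: active means inhibition above about 50% at the single test dose (limit read from the data); inactive means the rest.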 The entries come from a sample that favours actives as a whole.

What follows are compounds tested against Sentrin-specific protease 7 (Homo sapiens) (UniProt Q9BQF6) (assay: SENP7 protease inhibitors, primary screen, biochemical, luminescence, uHTS (AID 434973;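 further: plate controls were DMSO with enzyme for no effect and no enzyme buffer wells for full effect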)). Conditions: recombinant SENP7, Z-RLRGG-aminoluciferin luminescence, 40 min; at 5 µM; active compounds read high.
In the case of O=c1c(-c2ccccc2)cnc2n1CCS2, the inhibition is reported as 4.7% (inactive).
With O=C(NC1CCCC1)C(c1ccccn1)N(C(=O)c1csnn1)C1CCCC1 (stereo unspecified) the inhibition was 4.87% (inactive).
In the case of COC(=O)C1(C)NC(c2ccccc2OC)C2C(=O)N(c3ccccc3)C(=O)C21 (stereo unspecified), the inhibition is reported as -1.56% (inactive).
In the case of Cc1ccc2nc(N3CCN(C(=O)c4ccco4)CC3)sc2c1, the inhibition is reported as -7.97% (inactive).
CCC1C/C(=C/c2cccs2)C(=O)/C(=C/c2cccs2)C1 (stereo unspecified) was tested, and the inhibition was 1.12% (inactive).
In the case of COc1ccc(C(=O)n2nc(C)c(Br)c2C)cc1OC, the inhibition is reported as 0.64% (inactive).
For CCNC(=O)N1CCCC(C(=O)c2ccc(-c3ccccc3)cc2)C1 (stereo unspecified), the inhibition was 3.16% (inactive).
For Cc1nc2nc(CSc3nc4ccccc4s3)cc(=O)n2[nH]1, the inhibition was -13.3% (inactive).
CCCCN(CC(=O)NC(C)(C)C)C(=O)C(=O)Nc1ccc2c(c1)OCCO2 was tested, and the inhibition was -0.161% (inactive).
With Cc1cc2oc(=O)cc(CN(C)Cc3ccc(OC(F)F)cc3)c2cc1Cl the inhibition was 5.95% (inactive).
In the case of O=C(Nc1ccc(C2CC2(Cl)Cl)cc1)c1cccc([N+](=O)[O-])c1 (stereo unspecified), the inhibition is reported as 54.2% (active).
In the case of Cc1ccc(-n2cc3ccc([N+](=O)[O-])cc3n2)cc1, the inhibition is reported as 87.9% (active).
In the case of CC1Cc2ccccc2N1C1=CC(=O)CC(C)(C)C1 (stereo unspecified), the inhibition is reported as -3.44% (inactive).
In the case of COCc1nnc(NC(=O)c2ccc3c(c2)OCO3)s1, the inhibition is reported as 12.1% (inactive).
For CN1CCN(S(=O)(=O)c2ccc(Nc3ccc(F)cc3)nc2)CC1, the inhibition was -1.19% (inactive).
With Cc1cc(C)c(OCC(=O)N(Cc2cccs2)C2CCS(=O)(=O)C2)c(C)c1 (stereo unspecified) the inhibition was 0.829% (inactive).
CC(C)c1ccc(S(=O)(=O)N2CCC3(CC2)OCCO3)cc1 was tested, and the inhibition was 3.85% (inactive).
In the case of CCOc1ccc(C(=O)Nc2cccc(-c3ccc4nncn4n3)c2)cc1, the inhibition is reported as -7.35% (inactive).
O=C(NC(Nc1nc2ccc([N+](=O)[O-])cc2s1)(C(F)(F)F)C(F)(F)F)c1ccccc1 was tested, and the inhibition was 3.23% (inactive).
For O=C(OCC(=O)N1CCOCC1)c1ccc2ccccc2c1, the inhibition was 4.44% (inactive).
In the case of COc1cccc2sc(Nc3nc(C)c(C(C)=O)s3)nc12, the inhibition is reported as 69.1% (active).
CCO/N=C(/C)c1c(O)cc(-c2ccccc2)n(-c2ccccc2)c1=O was tested, and the inhibition was 0.576% (inactive).
For COc1ccc(/C=C2\CCc3ccccc3C2=O)c(OC)c1OC, the inhibition was -0.625% (inactive).
For O=C(Oc1ccccc1)Oc1ccc2c(c1)oc(=O)c1ccccc12, the inhibition was 11.6% (inactive).
For CCc1cc(C(=O)Nc2nnc(C3CC3)s2)sc1C, the inhibition was -5.93% (inactive).
In the case of O=C(Nc1ccc(F)cc1)c1cc2c(s1)CCCC2, the inhibition is reported as 87% (active).
For O=[N+]([O-])c1ccc2nc(-c3ccccn3)[nH]c2c1, the inhibition was 70.4% (active).
CSC1=N/C(=C\C=C\c2cccs2)C(=O)S1 was tested, and the inhibition was 43.7% (inactive).
With CC1CCCCC1NC(=O)COC(=O)Cc1ccc(Br)cc1 (stereo unspecified) the inhibition was 0.5% (inactive).
For CCN(C(=O)COC(=O)c1c(C)nn(-c2ccccc2)c1Cl)c1c(N)n(Cc2ccccc2)c(=O)[nH]c1=O, the inhibition was 2.84% (inactive).
COc1ccc(S(=O)(=O)N2CCN(c3cnccn3)CC2)cc1 was tested, and the inhibition was 4.46% (inactive).
In the case of Cc1cccc(NC(=O)CSCC(=O)Nc2nnc(C3CC3)s2)c1, the inhibition is reported as 4.12% (inactive).
In the case of CC(=O)N1CCN(S(=O)(=O)c2ccc(C)c([N+](=O)[O-])c2)C1C(C)C (stereo unspecified), the inhibition is reported as 2.77% (inactive).
In the case of O=C(COC(=O)c1ccc2ncsc2c1)Nc1ccc(Cl)cc1, the inhibition is reported as -7.82% (inactive).
For CCC(=NC1CC(C)(C)NC(C)(C)C1)C1=C(O)CC(C)(C)CC1=O, the inhibition was -2.04% (inactive).
In the case of CCOC(=O)c1sc(NC(=O)c2ccncc2)nc1C, the inhibition is reported as 91.1% (active).
With C/C(=N\NC(=O)CNC(=O)C(c1ccccc1)c1ccccc1)c1ccc(C)cc1 the inhibition was -4.66% (inactive).
In the case of CC(C)CCNC(=O)c1ccc2c(Cl)c3c(nc2c1)CCC3, the inhibition is reported as 84.1% (active).
With Cc1ccc(C(=O)NNC(=O)c2ccc3c(c2)OCCO3)cc1 the inhibition was 6.51% (inactive).
With O=C(Nc1cccc([N+](=O)[O-])c1)c1ccc2c(c1)OCO2 the inhibition was 66.9% (active).
With O=C(COC(=O)c1cccnc1Cl)NC(=O)NC1CCCCC1 the inhibition was -2.4% (inactive).
CCCn1c(=O)c2c(C(F)(F)F)cc(-c3cccs3)nc2n(CCC)c1=O was tested, and the inhibition was 3.7% (inactive).
With CCOC(=O)c1cnc2c(c(C)nn2CC)c1Cl the inhibition was -8.37% (inactive).
In the case of O=C1C(=O)N(CCCN2CCOCC2)C(c2ccc([N+](=O)[O-])cc2)/C1=C(\O)c1ccc2c(c1)OCCO2 (stereo unspecified), the inhibition is reported as 56.5% (active).
With CN(C)CCCN(C(=O)c1ccc(S(=O)(=O)N2CCCCCC2)cc1)c1nc2cc3c(cc2s1)OCCO3 the inhibition was 4.88% (inactive).
With CNC(=S)Nc1ccc([N+](=O)[O-])cc1 the inhibition was -6.08% (inactive).
O=C(OCc1ccc(Br)cc1)c1cccc(-c2nnc(-c3ccccc3)o2)c1 was tested, and the inhibition was 23.5% (inactive).
With COc1ccc(OCC(O)CN(C)C(=O)C(C)Oc2ccccc2)cc1 (stereo unspecified) the inhibition was 11.8% (inactive).
For CC1=NNC(=O)C1CCC(=O)N/N=C(\C)c1ccc(Cl)cc1 (stereo unspecified), the inhibition was 0.851% (inactive).
O=C(COC(=O)c1ccco1)Nc1ccc(Cl)cn1 was tested, and the inhibition was 4.97% (inactive).
In the case of COc1cccc(-c2nnc(SCCOc3ccc4c(C)cc(=O)oc4c3)o2)c1, the inhibition is reported as 7.33% (inactive).
With C=CCn1c(SCC(=O)c2c(N)n(C)c(=O)n(C)c2=O)nc2sc(CC)cc2c1=O the inhibition was -1.46% (inactive).
O=C1COc2ccc(C(=O)COC(=O)CCOc3ccccc3)cc2N1 was tested, and the inhibition was 7.4% (inactive).
With CCOc1cc(/C=N/NC(=O)c2cc(-c3ccccc3)nc3ccccc23)ccc1O the inhibition was -1.26% (inactive).
In the case of Cn1c(CCN2CCCCCC2)nc2cc(NC(=O)Nc3ccccc3)ccc21, the inhibition is reported as 10% (inactive).
For Cn1nccc1NS(=O)(=O)c1ccc(F)cc1, the inhibition was 4.62% (inactive).
For CCc1nnc(NC(=O)c2c(O)c3c([nH]c2=O)CCCC3)s1, the inhibition was -5.71% (inactive).
In the case of COc1cccc(NC(=O)CN(C)C(=O)c2ccccc2CCc2ccccc2)c1, the inhibition is reported as -9.77% (inactive).
With CC(=O)OCc1cc(=O)n(C)c(=O)n1C the inhibition was 6.2% (inactive).
For CCCS(=O)(=O)N1CCCC(C(=O)NCCN2CCCCC2C)C1 (stereo unspecified), the inhibition was 4.11% (inactive).
C[C@@H](NC(=O)OC(C)(C)C)c1nnc(S(=O)(=O)Cc2ccccc2)o1 was tested, and the inhibition was -2.96% (inactive).
With CCOc1ccc(N/C=C/C(=O)c2ccccc2)cc1 the inhibition was 99.3% (active).
With Cn1c(NC(=O)c2ccccc2)nc2ccccc21 the inhibition was 77.2% (active).
With O=C(Nc1cccnc1Cl)c1cc(-c2cccc(Cl)c2)on1 the inhibition was -0.404% (inactive).
For C/C(CC(=O)N1CCN(C=O)CC1)=N\NC(=O)c1ccc(Br)cc1, the inhibition was 4.47% (inactive).
For O=C(Nc1nnc(C2CC2)s1)c1ccccn1, the inhibition was 57.4% (active).
In the case of O=c1c2cc(-c3ccccc3)sc2nc2n1N=C(c1cccs1)CS2, the inhibition is reported as 74.3% (active).
CSCCC(NC(=O)C1CCC(C)CC1)C(=O)NCc1ccco1 (stereo unspecified) was tested, and the inhibition was 0.735% (inactive).
For CCCc1nc2oc3c(OCC)ncnc3c2c2c1COC(C)(C)C2, the inhibition was -3.93% (inactive).
CC(=O)Nc1ccc(S(=O)(=O)N2CCC(C(=O)N[C@@H](Cc3ccccc3)C(=O)O)CC2)cc1 was tested, and the inhibition was -6.11% (inactive).
For COc1ccc(C/C(C)=N/NC(=O)c2cc(C)oc2C)cc1, the inhibition was -5.26% (inactive).
For COc1ccc(C(=O)Nc2nc(-c3ccc(OC)cc3)c(-c3ccc([N+](=O)[O-])cc3)s2)cc1, the inhibition was -0.702% (inactive).
In the case of COc1ccc(S(=O)(=O)n2nc(C)c(S(=O)(=O)N3CCOCC3)c2C)cc1, the inhibition is reported as -1.04% (inactive).
For O=C(Nc1ccccc1)c1ccc2c(c1)OCO2, the inhibition was 88.5% (active).
CC(C)c1ccc(NC(=O)CCN2C(=O)c3ccc([N+](=O)[O-])cc3C2=O)cc1 was tested, and the inhibition was -0.0494% (inactive).
With O=c1c(-c2ccccc2)coc2cc(O)ccc12 the inhibition was 66.2% (active).
O=c1[nH]c(/C=C/c2cccc(Br)c2)nc2ccccc12 was tested, and the inhibition was 65.8% (active).
For CCCn1c(CCNc2nc(-c3ccc(OC)cc3)cs2)nc2ccccc21, the inhibition was 0.961% (inactive).
With Cc1cccc(NC(=O)c2cc(N3C(=O)CCC3=O)ccc2Cl)n1 the inhibition was 6.63% (inactive).
In the case of CC1(C)CC(=O)C(C=NCCN2CCN(C(=S)Nc3cccc(Cl)c3)CC2)=C(O)C1, the inhibition is reported as -11.9% (inactive).
With COc1cc(C2/C(=C(\O)c3ccc4c(c3)CC(C)O4)C(=O)C(=O)N2Cc2ccco2)ccc1O (stereo unspecified) the inhibition was 2.43% (inactive).
For CC(=O)c1cccc(NC(=O)COc2ccc(S(=O)(=O)N3CCOCC3)cc2)c1, the inhibition was 3.63% (inactive).
Clc1ccccc1SCc1nc2ccccc2[nH]1 was tested, and the inhibition was 35.5% (inactive).
In the case of Cc1ccc(NC(=O)c2ccccn2)cc1S(=O)(=O)N1CCOCC1, the inhibition is reported as -1.52% (inactive).
For Cc1nc2ccc(C(=O)N/N=C/c3ccc(O)cc3)cc2[nH]1, the inhibition was 0.319% (inactive).
In the case of CC[C@]12c3[nH]c4cc(CCC(=O)N(C)C)ccc4c3CCN1C(=O)[C@@H](CC(=O)NCCCn1ccnc1)C[C@@H]2C(=O)N1CCN(C(=O)C2CC2)CC1, the inhibition is reported as -1.68% (inactive).
With C/C(=N\NC(=O)CC(C)C)c1c(C(F)(F)F)[nH]n(-c2nc3ccccc3s2)c1=O the inhibition was 98.7% (active).
In the case of CCOC(=O)C(NC(=O)CC(C)C)(Nc1sc2c(c1C(N)=O)CCCC2)C(F)(F)F (stereo unspecified), the inhibition is reported as -5.57% (inactive).
With CCC(C)C(N=C1NS(=O)(=O)c2ccccc21)C(=O)N1CCC(C)CC1 (stereo unspecified) the inhibition was 2.08% (inactive).
For O=C(Nc1nc2ccccc2s1)c1ccc2c(c1)OCO2, the inhibition was 97.1% (active).
With O=C1C=C(c2ccnc3cc(Cl)ccc23)C[C@@H](c2ccc3c(c2)OCO3)C1 the inhibition was 2.03% (inactive).
In the case of Cc1cccc(C(=O)N[C@H](C(=O)NCc2cccs2)C(C)C)c1, the inhibition is reported as 2.96% (inactive).
N#CCCN(C(=O)COC(=O)c1ccc2c(c1)OCCO2)c1ccccc1 was tested, and the inhibition was 3.84% (inactive).
With CC(C)CCN1NC2(CCC(C)CC2)NC1=S (stereo unspecified) the inhibition was -7.22% (inactive).
For CC(=O)c1sc(N/N=C/c2ccc(C(C)C)cc2)nc1C, the inhibition was 0.0938% (inactive).
With COc1cc(NC(=O)CCS(=O)(=O)c2ccc3c(c2)oc(=O)n3C)cc(OC)c1 the inhibition was 1.53% (inactive).
